The record followed here is PubChem BioAssay (NCATS).

Each structure is given as a SMILES string. Where “and” joins values, the source holds several entries; their conditions need not be identical. Identical values can stand only once. Results filed as inconclusive are left out. Calls of active or inactive are those of the source. Calls follow the shape of the full dose curve. Bridge positions count the residues as written; N and C are the ends. Square brackets hold non-standard residues; d marks the D form. Peptide text beside a SMILES is read from it. * marks the point of attachment. Octanoyl(6-Me) = CCC(C)CCCCC(=O)*; Dab = NCC[CH](N)C(=O)O

Assay [1] can be described thus: Primary qHTS for inhibitors of SARS-S pseudo-typed particle cell entry (AID 1479145). Also: nearly all actives have a fitted effect of over 45% in size. As to activity change, negative = inhibition: % is scaled to controls: 0 for no effect and ±100 for the full control effect. The conditions noted are these: outcome: dose series up to 57.1 µM unless noted.
A short description of assay [2]: Primary qHTS for Huh7 cytotoxicity: counterscreen for inhibitors of MERS-S pseudotyped particle cell entry (AID 1479147). The conditions noted are these: outcome: dose series up to 57.1 µM unless noted. Background: qHTS replaces the single test concentration by a dilution series.
Assay [3] is described as follows: Primary qHTS for inhibitors of MERS-S pseudo-typed particle cell entry (AID 1479149). Also: nearly all actives have a fitted effect of over 60% in size. As to activity change, negative = inhibition: % is scaled to controls: 0 for no effect and ±100 for the full control effect. The conditions noted are these: outcome: dose series up to 57.1 µM unless noted.
Assay [4] is described as follows: Primary qHTS for Vero E6 cytotoxicity: counterscreen for inhibitors of SARS-S pseudo-typed particle cell entry (AID 1479150). As to activity change, negative = cytotoxicity: % is scaled to controls: 0 for no effect and ±100 for the full control effect. The conditions noted are these: outcome: dose series up to 57.1 µM unless noted.
A short description of assay [5]: Cytotoxicity counterscreen for inhibitors of SARS-CoV-2 cell entry (AID 1645845). Also: nearly all actives have a fitted effect of over 50% in size. As to activity change, negative = cytotoxicity: % is scaled to controls: 0 for no effect and ±100 for the full control effect. The conditions noted are these: outcome: dose series up to 57.1 µM unless noted. The method, boiled down: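 HEK293-ACE2 cells (Expi293F stably expressing human ACE2) seeded overnight, then compound for 1 h plus 48 h at 37C. Viability as ATP content by luminescence; normalized to wells with cells and media-only wells.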

Assay [6] in a line: Primary qHTS to identify inhibitors of SARS-CoV-2 cell entry (AID 1645846). Also: nearly all actives have a fitted effect of over 45% in size. The conditions noted are these: SARS-CoV-2 pseudovirus cell entry assay, luminescence; activity change, negative = inhibition: at 57.1 µM (top of the series) unless noted. The method, boiled down: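 Luminescence readout (Bright-Glo luciferase) 48 h after pseudoparticle addition. HEK293-ACE2 cells, 1500/well; compound pre-incubation 1 h; Normalized to spike PP and bald PP.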

Regarding `C#C[C@]1(O)CC[C@H]2[C@@H]3CCC4=CC(=O)CCC4[C@H]3CC[C@@]21CC` (stereo partly drawn), the Potency entry in assay [1], in assay [2], in assay [3], in assay [4] and in assay [5] was “inactive” each time. For the same molecule, the activity change, negative = inhibition in assay [6] is -19.1%.
For the molecule `C=C1/C(=C/C=C2\CCC[C@]3(C)[C@@H]([C@H](C)/C=C/C=C/C(O)(CC)CC)CC[C@@H]23)C[C@@H](O)C[C@@H]1O`, the Potency entry in assay [1], in assay [2], in assay [3], in assay [4] and in assay [5] was “inactive” throughout. Further, the activity change, negative = inhibition in assay [6] is -5.54%.
With `[2H]N[C@@H](Cc1ccccc1)C(=O)N1CCC[C@H]1C(=O)N[C@@H](CCCNC(=N)N)C(=O)N1CCC[C@H]1C(=O)NCC(=O)NCC(=O)NCC(=O)NCC(=O)N[C@@H](CC(N)=O)C(=O)NCC(=O)N[C@@H](CC(=O)O)C(=O)N[C@@H](Cc1ccccc1)C(=O)N[C@@H](CCC(=O)O)C(=O)N[C@@H](CCC(=O)O)C(=O)N[C@H](C(=O)N1CCC[C@H]1C(=O)N[C@@H](CCC(=O)O)C(=O)N[C@@H](CCC(=O)O)C(=O)N[C@@H](Cc1ccc(O)cc1)C(=O)N[C@@H](CC(C)C)C(=O)O)[C@@H](C)CC`, the activity change, negative = inhibition in assay [1] was -29.4% [at 11.4 µM] (inactive); in assay [3], -9.94% [at 11.4 µM] (inactive); in assay [6], -18.8% [at 11.3 µM]. The outcome in assay [2] was “inactive [at 11.4 µM]”. The activity change, negative = cytotoxicity was -0.847% [at 11.4 µM] (inactive) in assay [4] and 2.97% [at 11.3 µM] (inactive) in assay [5].
As to `CO/N=C(/C(=O)N[C@@H]1C(=O)N2C(C(=O)O)=CCS[C@H]12)c1csc(N)n1`, the Potency result in assay [1], in assay [2], in assay [3], in assay [4] and in assay [5] was “inactive” throughout. In assay [6], the activity change, negative = inhibition was -20.9%.
Consider `CCC(C)CCCCC(=O)NC(CCN)C(=O)NC(C(=O)NC(CCN)C(=O)NC1CCNC(=O)C(C(C)O)NC(=O)C(CCN)NC(=O)C(CCN)NC(=O)C(CC(C)C)NC(=O)C(Cc2ccccc2)NC(=O)C(CCN)NC1=O)C(C)O` (stereo not drawn) ({Octanoyl(6-Me)}-[Dab]T[Dab][Dab][Dab]FL[Dab][Dab]T; lactam 4-C; configuration not given here), for which the Potency entry in assay [1], in assay [2], in assay [3], in assay [4] and in assay [5] was “inactive” each time. For the same molecule, the activity change, negative = inhibition in assay [6] is -13.5% [at 27.1 µM].
For `CNC(=O)OCc1cccc(COC(=O)NC)n1`, the Potency entry in assay [1], in assay [2], in assay [3], in assay [4], in assay [5] and in assay [6] was “inactive” in each case.
In the case of `C=C(C)C1CC=C(C)CC1` (stereo not drawn), the Potency result in assay [1], in assay [2], in assay [3], in assay [4] and in assay [5] was “inactive” each time. The activity change, negative = inhibition in assay [6] is -21.4% [at 114 µM].
For the molecule `O=S(=O)(O)Oc1ccc(C(c2ccc(OS(=O)(=O)O)cc2)c2ccccn2)cc1`, the Potency result in assay [1], in assay [2], in assay [3], in assay [4], in assay [5] and in assay [6] was “inactive” each time.
For `CO/N=C(\C(=O)N[C@@H]1C(=O)N2C(C(=O)O)=C(CSc3nnnn3C)CS[C@H]12)c1csc(N)n1`, the Potency entry in assay [1], in assay [2], in assay [3], in assay [4] and in assay [5] was “inactive” in each case. Besides, the activity change, negative = inhibition in assay [6] is -27.5%.
Regarding `C[C@H]1CN(C[C@H](Cc2ccccc2)C(=O)NCC(=O)O)CC[C@@]1(C)c1cccc(O)c1`, the Potency result in assay [1], in assay [2], in assay [3], in assay [4] and in assay [5] was “inactive” each time. The activity change, negative = inhibition in assay [6] was -6.59% and -17.3%.
With `O=P(O)(O)OP(=O)(O)O`, the Potency result in assay [1], in assay [2], in assay [3], in assay [4] and in assay [5] was “inactive” throughout. For the same molecule, the activity change, negative = inhibition in assay [6] is -3.78%.
In the case of `C=CCN1CC[C@]23c4c5ccc(O)c4O[C@H]2[C@@H](OCCOCCOCCOCCOCCOCCOCCOC)CC[C@@]3(O)[C@H]1C5`, the Potency entry in assay [1], in assay [2], in assay [3], in assay [4] and in assay [5] was “inactive” in each case. The activity change, negative = inhibition in assay [6] was -22.8%.
On to `OC[C@H]1O[C@@H](c2ccc(F)c(Cc3cc4ccccc4s3)c2)[C@H](O)[C@@H](O)[C@@H]1O`, for which the Potency result in assay [1], in assay [2], in assay [3], in assay [4] and in assay [5] was “inactive” throughout. The activity change, negative = inhibition in assay [6] is -24.7%.
Take `Nc1c(Br)cc(Br)cc1CNC1CCC(O)CC1` (stereo not drawn): the Potency result in assay [1], in assay [2], in assay [3], in assay [4] and in assay [5] was “inactive” in each case. The activity change, negative = inhibition in assay [6] was -18.6%.
On to `O=C(O)c1ccc(NC(=O)[C@H](Cc2ccc(O)cc2)NC(=O)c2ccccc2)cc1`, for which the Potency result in assay [1], in assay [2], in assay [3], in assay [4] and in assay [5] was “inactive” in each case. The activity change, negative = inhibition in assay [6] is -10.6%.
Turning to `C/C=C(/C)C(=O)O[C@H]1C(C)=CC23C(=O)C(C=C(CO)[C@@H](O)[C@]12O)[C@H]1[C@@H](C[C@H]3C)C1(C)C` (stereo partly drawn), the Potency result in assay [1], in assay [2], in assay [3], in assay [4], in assay [5] and in assay [6] was “inactive” each time.
For the molecule `CC[C@H]1OC(=O)[C@H](C)[C@@H](O[C@H]2C[C@@](C)(OC)[C@@H](O)[C@H](C)O2)[C@H](C)[C@@H](O[C@@H]2O[C@H](C)C[C@H](N(C)C)[C@H]2O)C(C)(O)C[C@@H](C)/C(=N\OCOCCOC)[C@H](C)[C@@H](O)[C@]1(C)O` (stereo partly drawn), the Potency entry in assay [1], in assay [2], in assay [3], in assay [4], in assay [5] and in assay [6] was “inactive” throughout.
`O=P(O)(O)CP(=O)(O)O`: the Potency entry in assay [1], in assay [2], in assay [3], in assay [4] and in assay [5] was “inactive” each time. Further, in assay [6], the activity change, negative = inhibition is -15.6%.
